TrxR1 substrate – qHTS Assay for Substrates of Mammalian Selenoprotein Thioredoxin Reductase 1 (TrxR1): qHTS; 0.01% of 390,000 active; AID 588456, 2011; Potency, µM (highest dose often 114 µM); purified TrxR1 substrate turnover, NADPH consumption readout; Thioredoxin reductase 1, cytoplasmic (Rattus norvegicus), O89049; also: nearly all actives have a fitted effect of over 50% in size
Target sequence (O89049 whole entry, looked up): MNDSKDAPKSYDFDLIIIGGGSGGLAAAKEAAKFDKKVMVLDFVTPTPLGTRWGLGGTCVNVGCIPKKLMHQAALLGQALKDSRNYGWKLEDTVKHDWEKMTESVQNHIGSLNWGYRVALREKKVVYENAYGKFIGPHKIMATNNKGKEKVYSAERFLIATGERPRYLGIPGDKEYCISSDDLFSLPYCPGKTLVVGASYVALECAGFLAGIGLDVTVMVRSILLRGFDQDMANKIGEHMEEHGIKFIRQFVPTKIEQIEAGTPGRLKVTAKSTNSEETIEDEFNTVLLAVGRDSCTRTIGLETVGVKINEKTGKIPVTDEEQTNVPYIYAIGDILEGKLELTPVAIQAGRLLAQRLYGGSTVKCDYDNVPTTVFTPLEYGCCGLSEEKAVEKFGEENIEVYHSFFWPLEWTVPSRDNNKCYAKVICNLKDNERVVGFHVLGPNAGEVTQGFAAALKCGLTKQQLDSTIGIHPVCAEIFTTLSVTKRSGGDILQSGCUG
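Rat TrxR1, dispensed at 90 nM, was prereduced with 400 uM NADPH (final) for 5 min at ~22 deg C, then incubated with compound 15 min before 400 uM selenite. A first-read NADPH fluorescence drop versus no-compound background flagged substrates.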
Nrf2 block – Nrf2 qHTS screen for inhibitors; 2.1% of 360,000 active; A549 ARE-Fluc reporter, luciferase luminescence, 18-24 h; Potency, µM (highest dose often 46 µM), usual class: inhibitors; also: nearly all actives have a fitted effect of over 60% in size
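Two sequential reads on A549 ARE_Fluc cells exposed to compound for 18-24 h: a CellTiter-Fluor fluorescence read for viability, then a luciferase luminescence read for Nrf2/ARE activity.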
TrxR1 inh – qHTS Assay for Inhibitors of Mammalian Selenoprotein Thioredoxin Reductase 1 (TrxR1): qHTS; 1% of 390,000 active; recombinant rTrxR1, NADPH fluorescence consumption, selenite substrate; Thioredoxin reductase 1, cytoplasmic (Rattus norvegicus), O89049; Potency, µM (top dose mostly 114 µM), usual class: inhibitors; also: nearly all actives have a fitted effect of over 65% in size
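Rat TrxR1 (90 nM in the dispensed reagent) was pre-reduced with 400 uM NADPH for 5 min at room temperature, then incubated with compound for 15 min. After 400 uM selenite was added, NADPH fluorescence (Ex 340/Em 450 nm) was followed for 8 min.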
mIDH1 inhibitor – qHTS for Inhibitors of mutant isocitrate dehydrogenase 1 (IDH1): qHTS; IDH1-R132H enzyme, NADPH consumption, diaphorase/resazurin fluorescence; Potency, µM (titrated, usually from 76.6 µM), hits mostly inhibitors; 0.093% of 390,000 active; AID 602179, 2012; also: nearly all actives have a fitted effect of over 65% in size
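IDH1-R132H (0.5 ug/mL) preincubated 30 min with compound, then NADPH (0.016 mM) and alpha-KG (2 mM) added; 80 min at RT, pH 7.5. Remaining NADPH coupled via diaphorase/resazurin to fluorescence (540/590 nm); concentration-response curves normalized to no-enzyme control.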
A549 viability – Nrf2 qHTS screen for inhibitors: counterscreen for cytotoxicity. A549 ARE-Fluc cells, CellTiter-Fluor viability, 18-24 h. Potency, µM (top dose mostly 46 µM), most hits filed as inhibitors. 0.16% of 390,000 active. AID 504648, 2011
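A549 ARE-Fluc cells in 5% FBS OPTI-MEM, 5000 cells/well, rested 2 h then exposed to compounds in concentration-response for 18-24 h at 37 °C. Viability by CellTiter-Fluor fluorescence (Ex 405/Em 525) after 30 min; luciferase luminescence (BugLite, 15 min, RT) read afterwards.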
Mito fusion yeast – qHTS Assay for Small Molecule Inhibitors of Mitochondrial Division or Activators of Mitochondrial Fusion. 0.23% of 320,000 active. S. cerevisiae fusion-defective mutant growth rescue, CellTiterGlo 48 h. Potency, µM (doses to about 46.1 µM), hits mostly activators; also: nearly all actives have a fitted effect of over 45% in size
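Read-out: ATP-based luminescence (CellTiterGlo, 10 min ambient) reporting growth of fusion-defective ts yeast after 48 hours at 37C on glycerol/ethanol YPEG medium in the presence of compound.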
Of the large screens only hits and unclear results are named; the others gave an inactive call; ! = not confirmed by another sample. Most compounds without a hit are left out; they make up all but 3.1% or so of the library. Calls follow the shape of the dose curve; as a rule, active = well fitted curve in the direction sought with a large enough effect; inconclusive = small, poorly fitted or top-dose-only effect, or another doubt; inactive = no such curve, though single readings can be large; an effect the other way counts as inactive or inconclusive.

CCn1c(=O)c2c(nc3n2CCCN3Cc2ccccc2)n(C)c1=O	none
CCOc1cc(C)nc(NCCc2ccc(OC)c(OC)c2)n1	Nrf2 block 26µM
COC(=O)c1ccc(/C=C(\C#N)c2nc3ccccc3s2)cc1	none
O=C(Nc1cc(F)ccc1F)c1cnn2c1NC(=C1CC1)C=C2C(F)F	none (no result: Nrf2 block, mIDH1 inhibitor, A549 viability, Mito fusion yeast)
Cc1nn(-c2ccccc2)c(-n2cccc2)c1C(=O)NCCCN1CCN(c2ccccc2F)CC1	none (no result: Mito fusion yeast)
Oc1ccc(Nc2nc3ccccc3n3cnnc23)cc1	Nrf2 block inconclusive (no result: Mito fusion yeast)
COc1ccc(OC)c(NC(=O)c2cc3c(Cl)nc4ccccc4c3s2)c1	none
COc1ccc(CNC(=O)c2ccc(NC(=O)N3CCCCc4ccccc43)cc2)c(OC)c1	Nrf2 block inconclusive (no result: Mito fusion yeast)
COc1ccc(CC2(CO)CCN(CC3=Cc4cc(Cl)ccc4OC3)CC2)cc1	Nrf2 block 13µM
COc1ccccc1NC(=O)CSc1ccc(-c2sc(C)nc2C)nn1	none (no result: Nrf2 block, Mito fusion yeast)
COc1ccc(-c2noc(CCC(=O)Nc3ccc(C(F)(F)F)cc3)n2)cc1	Nrf2 block 18.4µM (no result: Mito fusion yeast)
CCOCCCN(Cc1ccco1)C(=O)c1cc2c(s1)-c1c(C)cccc1OC2	Nrf2 block inconclusive (no result: Mito fusion yeast)
Cc1ccc(C)c(N2CCN(C(=O)c3cc4c(=O)n(Cc5cccs5)ccc4nc3C)CC2)c1	Nrf2 block inconclusive, A549 viability inconclusive (no result: Mito fusion yeast)
Cc1cc(N/N=C/c2ccccc2O)nc(-c2ccccc2O)n1	Mito fusion yeast inconclusive
COc1ccc(S(=O)(=O)CC(=O)c2cc(C)c(O)c(C)c2)cc1	none
O=C(Nc1ncc(Cc2ccccc2Cl)s1)c1ccc(-c2cccc([N+](=O)[O-])c2)o1	Nrf2 block 16.4µM
CCN(CC)C(=O)CN(c1cc2c(cc1OC)oc1ccccc12)S(=O)(=O)c1ccccc1	Nrf2 block 16.4µM, A549 viability inconclusive
CCN1c2ccccc2N(C)C1(C)c1ccccc1 (stereo not drawn)	Nrf2 block inconclusive, TrxR1 inh 45µM, A549 viability inconclusive
COc1nc(NCc2cccnc2)nc(OC)n1	none
C=CCn1c(C)cc(C(=O)COc2ccc(N(C)S(=O)(=O)c3ccc(NC(C)=O)cc3)cc2)c1C	Nrf2 block 16µM (no result: Mito fusion yeast)
CCOC(=O)/C=C/C(=O)OCC(=O)Nc1cccc(Br)c1	TrxR1 inh inconclusive
COc1ccc(Cl)cc1NC(=O)CSc1cn(CC(=O)N2CCCCCC2)c2ccccc12	Nrf2 block 25.9µM (no result: Mito fusion yeast)
CC(C)(C)c1ccc(C(=O)Nc2nnc(SCC(=O)NCC3CCCO3)s2)cc1 (stereo not drawn)	Nrf2 block 10µM
CSc1nc(-c2ccco2)nn1C(=O)c1ccc(C)cc1	Nrf2 block inconclusive, TrxR1 inh 20µM
CCCN1C(=O)/C(=C/c2c(N3CCNC(=O)C3CC(=O)OCC)nc3c(C)cccn3c2=O)SC1=S (stereo not drawn)	Nrf2 block 20.6µM, A549 viability inconclusive
Cc1ccccc1NCc1ccc(O)c2ncccc12	Nrf2 block inconclusive, TrxR1 inh 0.631µM, A549 viability inconclusive
Cc1ccc2nc(-c3c[nH]c4ccccc34)c(Nc3ccccc3)n2c1	none (no result: Mito fusion yeast)
CCOc1ccccc1NC(=O)CSc1ccc(-c2ccco2)nn1	TrxR1 inh 35µM
O=C(Nc1ccc2oc(=O)ccc2c1)c1ccc(-c2cccc(Cl)c2)o1	Nrf2 block 18.4µM
O=P(C1=C(N2CCOCC2)/C(=C\c2ccccc2)CC1)(N1CCOCC1)N1CCOCC1	TrxR1 inh inconclusive
Cc1ccc(S(=O)(=O)CC(=O)c2ccccc2)cc1	TrxR1 inh 35.5µM
Cc1ccc(/C=C/C(=O)c2ccccc(=O)c2O)cc1C	Nrf2 block 21µM, TrxR1 inh inconclusive, A549 viability inconclusive
COc1ccccc1NC(=O)CSc1oc(-c2ccccc2)nc1S(=O)(=O)c1ccccc1	none (no result: Mito fusion yeast)
Cc1cc(C)c2c(c1)/C(=C/C(=O)c1ccc(Br)s1)C(=O)N2	Nrf2 block 9.2µM, A549 viability inconclusive
Cc1ccc(-c2ccc(/C=N/N=C3/NC(=O)C(CC(=O)O)S3)o2)c([N+](=O)[O-])c1 (stereo not drawn)	TrxR1 substrate inconclusive
CCc1cc(=O)oc2c(CN3CCN(C)CC3)c(O)ccc12	none
COc1ccc(N2C(=O)CC(Sc3ncn[nH]3)C2=O)c(OC)c1 (stereo not drawn)	TrxR1 inh 0.5µM
CCOC(=O)c1ccc2c(c1)C1C=CCC1C(C(=O)OCC)N2 (stereo not drawn)	TrxR1 inh 40µM
O=C(O)c1ccc(N2C(=O)c3[nH]nc(-c4ccccc4)c3C2c2ccccc2)cc1 (stereo not drawn)	none
CCc1cccc(Nc2ncnc3onc(-c4ccc(F)cc4)c23)c1	Nrf2 block inconclusive (no result: Mito fusion yeast)
Cc1nn(CC(=O)N2CCN(c3ccccn3)CC2)c(=O)c2cc3sccc3n12	Nrf2 block 29µM, A549 viability inconclusive
CC(C)(C)OC(=O)NCCCC[C@H](NC(=O)c1nc[nH]c1C(=O)N[C@@H](CCCCNC(=O)OC(C)(C)C)C(=O)OC(C)(C)C)C(=O)OC(C)(C)C	Nrf2 block inconclusive
CC(C)COC(=O)NCC12C=CC(O1)C1C(=O)N(c3ccc(Cl)cc3)C(=O)C12 (stereo not drawn)	TrxR1 inh 14µM
COc1ccc(-c2cc(C(=O)Nc3c(Cl)cc(Cl)cc3Cl)c3ccccc3n2)cc1OC	TrxR1 inh 79µM
COc1ccc(C(=O)Nc2cccc(S(=O)(=O)N3CCCC3)c2)cc1S(=O)(=O)N1CCOCC1	none (no result: Mito fusion yeast)
CN(C)C=Nc1ncc2c3ccccc3n(CCN(C)C)c2c1C#N	Nrf2 block inconclusive
O=S(=O)(CCSc1nc2ccccc2o1)c1nc2ccccc2s1	TrxR1 inh 1.12µM
CCOC(=O)N1CCC(NC(=O)CSCc2nc(-c3cccc(OC)c3)oc2C)CC1	Nrf2 block 18.4µM
CCN(CC)c1ccc(NC(=O)CN2C(=O)CSc3ncccc32)c(C)c1	Nrf2 block 10.3µM
CC(C)(C)c1ccc(OCCn2cc(C(=O)c3ccco3)c3ccccc32)cc1	none (no result: Mito fusion yeast)
Cc1cc(-c2onc(C)c2C(=O)N/N=C/c2ccccc2)no1	none
Cn1c(=O)c2c(nc(OC/C=C/c3ccccc3)n2C)n(C)c1=O	TrxR1 inh 44.7µM (no result: Mito fusion yeast)
